This passage reports growth results from PubChem BioAssay (NCI).

The panel holds about 83,000 compounds, 20% with a hit somewhere; the sample as a whole holds those more often.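 Values shown are percent growth following 48 h exposure of cells in 96-well plates to a single concentration of compound; below 10 was considered active.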 A number with no mark means an inactive call. Active and inactive are the calls of the source.

Some test systems named below: NCI-H23 lung; NCI-H226 lung; NCI-H322M lung; HOP-62 NSCLC; NCI-H460 lung; HOP-92 NSCLC; NCI-H522 lung; A549/ATCC NSCLC; 786-0 renal; COLO 205 colon; DU-145 prostate; K-562 leukemia; MALME-3M melanoma; MDA-MB-231 breast; RXF 393 renal; SF-268 CNS; SF-295 CNS; SF-539 CNS; UACC-257 melanoma; M14 melanoma.
Holding throughout (assay): NCI-60 one-dose screen, 48 h (100 = growth as untreated, 0 = no growth, -100 = all killed)
Common to all, as to conditions: 10 µM unless noted

On to `C=C1CC2(OC1=O)C(=O)N(CCCCCCCN1C(=O)C3(CC(=C)C(=O)O3)c3ccccc31)c1ccccc12` (stereo not given), for which the growth in the test on NCI-H23 lung is 52.6%; with NCI-H226 lung, 63%; with NCI-H322M lung, 87%; in the test on HOP-62 NSCLC, 117%; in the test on NCI-H460 lung, 38%; in the test with HOP-92 NSCLC, -1.35% (active). The growth was -48.1% (active) with NCI-H522 lung; 83.7% in the test with A549/ATCC NSCLC; 46.7% with 786-0 renal; 12.8% in the test on COLO 205 colon; 58.2% in the test on DU-145 prostate; 5% (active) in the test with K-562 leukemia. Also, the growth in the test with MALME-3M melanoma is -61.4% (active); in the test on MDA-MB-231 breast, -9.65% (active); with RXF 393 renal it was -32.8% (active); with SF-268 CNS, 60.3%; with SF-295 CNS it was 82.6%; with SF-539 CNS, 16.9%. Further, the growth in the test on UACC-257 melanoma is 65%; in the test with M14 melanoma, 36.5%.

`C/C(Cc1ccc(Cl)cc1)=C(\c1ccc(OCCN2CCCCCC2)cc1)c1ccc(OC(=O)C2CCCCC2)cc1`: the growth is 74.8% in the test on NCI-H23 lung; 79.2% in the test with NCI-H226 lung; 70.5% with NCI-H322M lung; 81.5% in the test on HOP-62 NSCLC; 34.7% in the test with NCI-H460 lung; 29.1% in the test with HOP-92 NSCLC. The growth with NCI-H522 lung was 64.8%; in the test with A549/ATCC NSCLC, 66.5%; in the test on 786-0 renal it was 70%; in the test with COLO 205 colon, -21.8% (active); with DU-145 prostate, 70.4%; in the test on K-562 leukemia, 11.4%. In addition, the growth with MALME-3M melanoma was 85.7%; with MDA-MB-231 breast it was 85.4%; in the test on RXF 393 renal it was 56.2%; with SF-268 CNS, 57%; in the test on SF-295 CNS, 89.8%; in the test with SF-539 CNS, 74.2%. Further, the results for the growth in the test on UACC-257 melanoma and in the test with M14 melanoma were 91% and 12.7%, respectively.

As for `COc1ccc(/C=N\NC(=O)CN2CCN(c3cc4c(cc3F)c(=O)c(C(=O)N/N=C/c3ccc(OC)cc3)cn4C3CC3)CC2)cc1`, the growth with NCI-H23 lung is 96.3%; in the test with NCI-H226 lung, 85.6%; in the test with NCI-H322M lung it was 91.7%; in the test on HOP-62 NSCLC it was 97.4%; with NCI-H460 lung it was 86.1%; with HOP-92 NSCLC, 92.1%. For the same compound, the growth in the test with NCI-H522 lung is 73.8%; with A549/ATCC NSCLC, 82.8%; with 786-0 renal, 93.9%; with COLO 205 colon, 96.9%; in the test with DU-145 prostate, 91.6%; in the test on K-562 leukemia it was 71.7%. For the same compound, the growth in the test with MALME-3M melanoma is 85.2%; with MDA-MB-231 breast, 85.7%; with RXF 393 renal, 83.3%; with SF-268 CNS, 76.7%; in the test with SF-295 CNS it was 91.3%; in the test with SF-539 CNS, 83%. Moreover, the growth was 91.6% in the test on UACC-257 melanoma and 92.1% in the test on M14 melanoma.

For the compound `CCCCOc1ccc(NC(=O)n2nc(NC(C)=O)c3cc(NC(C)=O)ccc32)cc1`, the growth is 101% in the test with NCI-H23 lung; 99% in the test on NCI-H226 lung; 99.4% in the test on NCI-H322M lung; 108% in the test with HOP-62 NSCLC; 102% in the test with NCI-H460 lung; 93% in the test with HOP-92 NSCLC. For the same compound, the growth is 91.7% in the test with NCI-H522 lung; 102% in the test on A549/ATCC NSCLC; 93.2% in the test with 786-0 renal; 121% in the test with COLO 205 colon; 94.6% with DU-145 prostate; 33.7% in the test with K-562 leukemia. The growth with MALME-3M melanoma is 93.3%; in the test on MDA-MB-231 breast, 105%; in the test with RXF 393 renal it was 95.6%; in the test on SF-268 CNS it was 127%; in the test with SF-295 CNS, 84%; with SF-539 CNS, 95%. For the same compound, the growth with UACC-257 melanoma is 112%; with M14 melanoma, 95.2%.

Consider `O=S(=O)(Nc1ccc(Cl)cc1Cl)c1ccc(-c2cnc(C3CC3)o2)cc1`, for which the growth in the test on NCI-H23 lung was 28.2%; in the test with NCI-H226 lung, 59%; in the test with NCI-H322M lung it was 36.5%; in the test on HOP-62 NSCLC, 31.5%; in the test on NCI-H460 lung, 12.7%; with HOP-92 NSCLC it was 51.2%. Moreover, the growth is -1.33% (active) in the test on NCI-H522 lung; 26.5% in the test with A549/ATCC NSCLC; 41.4% with 786-0 renal; 4.78% (active) in the test on COLO 205 colon; 8.88% (active) in the test on DU-145 prostate; 10.9% in the test with K-562 leukemia. Besides, the growth is 37.7% in the test with MALME-3M melanoma; 44.2% in the test on MDA-MB-231 breast; -10.7% (active) in the test on RXF 393 renal; 53.6% in the test with SF-268 CNS; 1.37% (active) in the test on SF-295 CNS; -13.5% (active) in the test on SF-539 CNS. Further, the growth is 55.4% in the test with UACC-257 melanoma and 10.8% with M14 melanoma.

As for `COCCCN=C(N)c1ccc(NC(=O)c2ccc(C(=O)Nc3ccc(C(N)=NCCCOC)cc3)cc2)cc1`, the growth is 82.1% in the test on NCI-H23 lung; 90.7% with NCI-H226 lung; 90.5% in the test with NCI-H322M lung; 81.6% in the test with HOP-62 NSCLC; 102% with NCI-H460 lung; 134% in the test with HOP-92 NSCLC. The growth with NCI-H522 lung was 97.5%; in the test with A549/ATCC NSCLC it was 106%; with 786-0 renal, 87.7%; with COLO 205 colon, 105%; in the test with DU-145 prostate, 148%; with K-562 leukemia, 66.8%. Further, the growth in the test with MALME-3M melanoma is 75.5%; in the test on MDA-MB-231 breast it was 112%; with RXF 393 renal, 142%; with SF-268 CNS it was 103%; with SF-295 CNS it was 93.7%; with SF-539 CNS it was 98.5%. The growth in the test on UACC-257 melanoma was 121%; with M14 melanoma, 80.3%.

`COc1ccc(S(=O)(=O)NCCCNc2nccc(-c3c(-c4cccc(N)c4)nc4sccn34)n2)cc1`: the growth is 97.4% in the test with NCI-H23 lung; 89.4% with NCI-H226 lung; 101% with NCI-H322M lung; 117% in the test on HOP-62 NSCLC; 97.1% in the test with NCI-H460 lung; 92.8% with HOP-92 NSCLC. Moreover, the growth with NCI-H522 lung was 101%; in the test on A549/ATCC NSCLC, 99.7%; with 786-0 renal it was 92.1%; with COLO 205 colon, 75.8%; in the test with DU-145 prostate, 92.1%; with K-562 leukemia it was 69.7%. Moreover, the growth with MALME-3M melanoma was 103%; in the test with MDA-MB-231 breast, -61.7% (active); in the test on RXF 393 renal, 96.1%; in the test on SF-268 CNS it was 87.6%; in the test on SF-295 CNS, 102%; with SF-539 CNS, 101%. The growth was 113% in the test on UACC-257 melanoma and 80.8% in the test on M14 melanoma.

For the compound `CC(=O)CC(C)(C)c1ccc(Cl)cc1`, the growth is 95.5% with NCI-H23 lung; 99% with NCI-H226 lung; 107% in the test on NCI-H322M lung; 93.3% with HOP-62 NSCLC; 108% in the test on NCI-H460 lung; 80% in the test with HOP-92 NSCLC. Also, the growth in the test on NCI-H522 lung is 95.5%; with A549/ATCC NSCLC, 103%; in the test on 786-0 renal, 97.8%; in the test with COLO 205 colon, 116%; with DU-145 prostate, 108%; in the test on K-562 leukemia, 101%. Also, the growth with MALME-3M melanoma is 108%; in the test with MDA-MB-231 breast, 106%; with RXF 393 renal, 98%; in the test on SF-268 CNS it was 95.7%; with SF-295 CNS, 101%; with SF-539 CNS it was 102%. Besides, the growth in the test with UACC-257 melanoma is 101%; with M14 melanoma it was 96.8%.
